High-throughput results as filed in PubChem BioAssay.
HT1080 IDH1KD tx: kills HT-1080 cells with IDH1 knockdown; HT-1080 IDH1 knockdown viability, ATP luminescence, 48 h; Potency, µM (titrated, usually from 46.1 µM), for inactives: top-dose activity, negative = toxicity, actives largely listed as cytotoxic; actives 2% (n = 360,000);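 further: 0% = DMSO wells and -100% = cell-free medium wells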
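Viability of IDH1-knockdown HT-1080 fibrosarcoma cells was assessed by CellTiter-Glo after 48 h at 37 °C with titrated compound; concentration-effect curves were classified by fit quality and response size.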
KB-3-1 cytotox: KB-3-1 parental cell cytotoxicity; KB-3-1 viability, CellTiter-Glo ATP luminescence, 72 h; Potency, µM (highest dose often 46.1 µM), most hits filed as cytotoxic; actives 1.4% (n = 400,000); AID 1347075; further: nearly all actives have a fitted effect of over 60% in size
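Parental KB-3-1 viability, qHTS format: 72 h compound exposure, 37 °C; CellTiter-Glo; media-only wells and DMSO plates as controls; concentration-effect fits on corrected data.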
KB-V1 MDR tox: kills drug-selected multidrug resistant KB-V1 cells; KB-V1 MDR cells viability, CellTiter-Glo, 72 h; Potency, µM (series often up to 46.1 µM), most hits filed as cytotoxic; actives 3.4% (n = 400,000); further: nearly all actives have a fitted effect of over 60% in size
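KB-V1, DMEM (no phenol red) + 10% FBS; cpd pin-transferred, titration series; 72 h, 37 degrees C; CellTiter-Glo, luminescence. Data normalized, curve-fit.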
HT1080-NT tox: kills 2HG-producing HT-1080-NT fibrosarcoma cells | Potency, µM (highest dose often 46.1 µM), for the others: at the highest dose activity, negative = less viability, most hits filed as cytotoxic | HT-1080-NT fibrosarcoma viability, CellTiter-Glo ATP luminescence, 48 h | actives 1.6% (n = 360,000);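 further: NT is the 2HG producing partner of a matched IDH1 knockdown line; 0% = DMSO-treated cells and -100% = media-only wells without cells; nearly all actives have a fitted effect of over 55% in size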
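Fibrosarcoma NT cells, 750 per well in 5% FBS RPMI, were exposed to compound for 48 hours. Viability: CellTiter-Glo luminescence.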
TDP1 cell CPT: growth inhibition of DT40 Tdp1-/-;hTDP1 cells with camptothecin (screen for TDP1 inhibitors). chicken DT40 Tdp1-/-;hTDP1 cells + 20 nM CPT, ATP luminescence, 48 h. Potency, µM (top dose mostly 46.2 µM), for inactives: at the top dose activity change, negative = growth inhibition, most hits filed as inhibitors. actives 12% (n = 420,000); further: nearly all actives have a fitted effect of over 55% in size
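Chicken DT40 Tdp1-/- cells stably complemented with human TDP1 were seeded at 400 cells/well in medium containing 20 nM camptothecin, exposed to pin-transferred compounds, and grown at 37 °C for at least 48 hr. Viability was read as ATP luminescence.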
DT40 TDP1 no CPT: qHTS for Inhibitors of human tyrosyl-DNA phosphodiesterase 1 (TDP1): qHTS in cells in absence of CPT; Potency, µM (series often up to 46.2 µM), for the others: at the highest dose activity change, negative = growth inhibition, usual class: inhibitors; DT40 Tdp1-/- hTDP1 cells, no CPT, ATP luminescence, 48 h; actives 15% (n = 420,000); further: nearly all actives have a fitted effect of over 55% in size
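Stably hTDP1-transfected Tdp1-null chicken DT40 cells were treated with library compounds minus camptothecin and grown for at least 48 hr at 37 °C, after which cellular ATP was quantified by luminescence.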
* marks the source's active call; other numbers are inactive results; [ ] = dose if it differs, or a comment. The list is not random: actives were taken first. Their share in the collection is about 19%. The call rests on the fitted dose curve; in most records, active means well fitted curve in the direction sought with a large enough effect; inconclusive means small, poorly fitted or top-dose-only effect, or another doubt; inactive means no such curve, though single readings can be large; an effect the other way counts as inactive or inconclusive. Unless noted, on the % scale 0 is the no-effect control and ±100 the full control effect; potency means the concentration at half of the fitted maximal effect.

COc1cccc(/C=C/c2ccc3cccc(O)c3n2)c1OC was read as HT1080 IDH1KD tx inconclusive, KB-3-1 cytotox inactive, KB-V1 MDR tox inactive, HT1080-NT tox -19.7%, TDP1 cell CPT inconclusive and DT40 TDP1 no CPT 16.4µM*.
CCCCCC[C@@H](CCC)C(=O)O was read as TDP1 cell CPT 13.3% and DT40 TDP1 no CPT -3.1%.
Screening Fc1ccc(-n2ncc3c(NCCC4=CCCCC4)ncnc32)cc1 returned KB-3-1 cytotox inactive, KB-V1 MDR tox inactive, TDP1 cell CPT inconclusive and DT40 TDP1 no CPT inconclusive.
`c1ccc2c3c([nH]c2c1)CCCC3` gave KB-3-1 cytotox inactive, KB-V1 MDR tox inactive, TDP1 cell CPT -2.1% and DT40 TDP1 no CPT inconclusive.
`COc1cc2[nH]cc(C(=O)NCc3ccccc3)c(=O)c2cc1OC` gave HT1080 IDH1KD tx -15.5%, KB-3-1 cytotox inactive, KB-V1 MDR tox inactive, HT1080-NT tox -14.8%, TDP1 cell CPT inconclusive and DT40 TDP1 no CPT 25.9µM*.
Screening Cc1cc(C(=O)COC(=O)c2nn(C)c(=O)c3ccccc23)c(C)n1C returned HT1080 IDH1KD tx -1.5%, KB-3-1 cytotox inactive, KB-V1 MDR tox inactive, HT1080-NT tox -8.8%, TDP1 cell CPT -9.2% and DT40 TDP1 no CPT -2.6%.
For CCc1nc2c(OCc3ccccc3C)cccn2c1N(C)C(=O)CC(C)C the results were HT1080 IDH1KD tx -26.0%, KB-3-1 cytotox inactive, KB-V1 MDR tox inactive, HT1080-NT tox -15.7%, TDP1 cell CPT 20.6µM* and DT40 TDP1 no CPT 18.4µM*.
For COc1cc2nc(C#N)nc(N)c2cc1OC the results were HT1080 IDH1KD tx 16.1%, HT1080-NT tox 21.5%, TDP1 cell CPT inconclusive and DT40 TDP1 no CPT 20µM*.
`COc1cccc(-c2ccc(NC(=O)C3CCCN(Cc4cnn(C(C)C)c4)C3)cc2)c1` (centres undefined) gave HT1080 IDH1KD tx inconclusive, KB-3-1 cytotox inconclusive, KB-V1 MDR tox inactive, HT1080-NT tox 18.4µM*, TDP1 cell CPT 23.1µM* and DT40 TDP1 no CPT inconclusive.
For C/C(=C\C(=O)c1ccc(F)cc1)Nc1ccc(N2CCOCC2)cc1 the results were HT1080 IDH1KD tx 1.6%, KB-3-1 cytotox inactive, KB-V1 MDR tox 20.6µM*, HT1080-NT tox -2.9%, TDP1 cell CPT -2.8% and DT40 TDP1 no CPT -26.6%.
Screening CC1=C(C(=O)Nc2ccc(C)cc2)C(c2ccccc2Cl)n2nnnc2N1 (centres undefined) returned KB-3-1 cytotox inactive, KB-V1 MDR tox inactive, TDP1 cell CPT -16.9% and DT40 TDP1 no CPT -14.3%.
Screening Cc1nccn1CCCN1C(=O)OC2(CCCCC2)C1(C)O (centres undefined) returned HT1080 IDH1KD tx 19.9%, KB-3-1 cytotox inactive, KB-V1 MDR tox inconclusive, HT1080-NT tox 24.6%, TDP1 cell CPT inconclusive and DT40 TDP1 no CPT 20.6µM*.
CCC(C)(C)NC(=O)C(c1ccc(C)cc1)N(Cc1cccnc1)C(=O)c1csnn1 (centres undefined) was read as HT1080 IDH1KD tx 5.9%, KB-3-1 cytotox inactive, KB-V1 MDR tox inactive, HT1080-NT tox 1.0%, TDP1 cell CPT -7.7% and DT40 TDP1 no CPT -14.0%.
For CCc1nc2c(OCc3ccccc3C)cccn2c1N(C)C(=O)C(C)C the results were HT1080 IDH1KD tx 4.2%, KB-3-1 cytotox inactive, KB-V1 MDR tox inactive, HT1080-NT tox -5.7%, TDP1 cell CPT 18.4µM* and DT40 TDP1 no CPT 16.4µM*.
CCN(CC)CCNc1ccc(CO)c2oc3ccccc3c(=O)c12 was read as HT1080 IDH1KD tx -16.6%, KB-3-1 cytotox inconclusive, KB-V1 MDR tox inconclusive, HT1080-NT tox inconclusive, TDP1 cell CPT 8.2µM* and DT40 TDP1 no CPT 8.2µM*.
Screening O=C(NCCCN1CCCC1=O)c1ccc(S(=O)(=O)Nc2cccc(C(F)(F)F)c2)cc1 returned HT1080 IDH1KD tx -3.6%, KB-3-1 cytotox inactive, KB-V1 MDR tox inactive, HT1080-NT tox -12.4%, TDP1 cell CPT inconclusive and DT40 TDP1 no CPT 20.6µM*.
COc1ccc(NC(=O)CCCSc2nc(-c3ccco3)cc(C(F)(F)F)n2)cc1 was read as KB-3-1 cytotox inactive, KB-V1 MDR tox inactive, TDP1 cell CPT -17.0% and DT40 TDP1 no CPT inconclusive.
Screening CCOC(=O)c1sc2nc(C)nc(N3CCCCC3C)c2c1C (centres undefined) returned HT1080 IDH1KD tx -27.6%, KB-3-1 cytotox inactive, KB-V1 MDR tox inactive, HT1080-NT tox -19.9%, TDP1 cell CPT inconclusive and DT40 TDP1 no CPT inconclusive.
`O=[N+]([O-])c1cc(S(=O)(=O)Nc2cccc(Cl)c2)ccc1N/N=C/c1ccc(N2CCOCC2)cc1` gave HT1080 IDH1KD tx 6.7%, KB-3-1 cytotox inconclusive, KB-V1 MDR tox inactive, HT1080-NT tox 0.0%, TDP1 cell CPT inconclusive and DT40 TDP1 no CPT 10.3µM*.
CCOc1cc(-c2sc(Nc3ccccc3)n[n+]2-c2ccc(F)cc2)ccc1OC was read as HT1080 IDH1KD tx -1.0%, KB-3-1 cytotox inconclusive, KB-V1 MDR tox inactive, HT1080-NT tox -0.6%, TDP1 cell CPT -14.7% and DT40 TDP1 no CPT -17.5%.
`O=C(c1ccncc1)N1CCC2(CC1)CN(c1ncccn1)C2` gave TDP1 cell CPT 4.0% and DT40 TDP1 no CPT -8.7%.
For COc1ccc(-c2nc(CSCC(=O)N3CCN(c4ccccc4F)CC3)c(C)o2)cc1 the results were KB-3-1 cytotox inconclusive, KB-V1 MDR tox inconclusive, TDP1 cell CPT 16.4µM* and DT40 TDP1 no CPT 8.2µM*.
For CCc1nn(CC(=O)NCCC(C)C)c(=O)c2cc3occc3n12 the results were KB-3-1 cytotox inactive, KB-V1 MDR tox inactive, TDP1 cell CPT -12.7% and DT40 TDP1 no CPT inconclusive.
CC(=O)c1ccc(N2CCN(C(=O)c3cc(-c4ccc5c(c4)OCO5)nc4ccccc34)CC2)cc1 was read as HT1080 IDH1KD tx -2.4%[9.24 µM], KB-3-1 cytotox inactive, KB-V1 MDR tox inactive, HT1080-NT tox -20.4%, TDP1 cell CPT inconclusive and DT40 TDP1 no CPT 23.1µM*.
Screening Cc1cc(N2CCC(C)CC2)nc(-n2nc(C)cc2C)n1 returned HT1080 IDH1KD tx -5.1%[9.24 µM], KB-3-1 cytotox inactive, KB-V1 MDR tox inconclusive, HT1080-NT tox -0.6%, TDP1 cell CPT 2.59µM* and DT40 TDP1 no CPT 2.59µM*.
`O=C(Nc1ccccc1N1CCN(C(=O)c2ccc(Cl)cc2)CC1)c1ccc(Br)cc1` gave HT1080 IDH1KD tx -13.3%, KB-3-1 cytotox inactive, KB-V1 MDR tox inconclusive, HT1080-NT tox -17.9%, TDP1 cell CPT inconclusive and DT40 TDP1 no CPT -2.2%.
COc1cc(-c2nc(-c3cccc(C)c3)no2)cc(OC)c1OC was read as HT1080 IDH1KD tx 12.3%, KB-3-1 cytotox inactive, KB-V1 MDR tox inactive, HT1080-NT tox -2.7%, TDP1 cell CPT 18.4µM* and DT40 TDP1 no CPT 23.1µM*.
